# Assay outcomes: PubChem BioAssay, National Center for Advancing Translational Sciences (NCATS)
# In the library only some 7.9% were active in any assay of this set; here they are far more common.
# MARV entry inh: qHTS for inhibitors of binding or entry into cells for Marburg Virus. AID 540276, 2011. Potency, µM (highest dose often 37.8 µM), without a hit: at the top dose activity change, negative = inhibition, hits mostly inhibitors. Marburg virus pseudotyped entry inhibition, cell reporter. 300,000 compounds, 1.8% hits; calls by dose curve; tested in HEK293 cells; note: potency is the fitted concentration of half-maximal effect
# HCV inhibitor: qHTS Assay for Inhibitors of Hepatitis C Virus (HCV); Huh7.5.1 HCVcc-Cre infection, luciferase reporter, 44 h; Potency, µM (doses to about 41.8 µM), for the others: top-dose activity change, negative = inhibition, actives largely listed as inhibitors; 340,000 compounds, 3.4% hits; active = well fitted inhibition curve with a large enough effect; inconclusive = small, poorly fitted or top-dose-only effect, or another doubt; inactive = no such curve, though single readings can be large or run the other way; note: potency is the fitted concentration of half-maximal effect
#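 Luciferase read-out (15 sec integration) after a 15 min room-temperature substrate step quantifies HCVcc-Cre infection. Cells, 1,000 per well, had compound added 4 h post-plating, then virus at ~0.5 moi, and were cultured 44 h.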
# HCMV inh: qHTS Assay for inhibitors of the human cytomegalovirus (HCMV); activity change, negative = inhibition, % at 57.5 µM; 410,000 compounds, 4.5% hits; AID 1259415, 2018; HFF cells, HCMV-luciferase reporter, 72 h; hits give low values; in the data active = activity change below about -60%; inconclusive = no clear call, values can overlap the other calls; inactive = above about -39%
#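 Human foreskin fibroblasts infected with luciferase-reporter HCMV at MOI 1 PFU/cell, compounds at two doses. Luciferase measured 72 h post infection; normalized to buffer-only basal and Salinomycin (10uM) controls.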
# FMDV antiviral: High Throughput Screening for Foot and Mouth Disease Virus Antivirals | FMDV antiviral cell-based qHTS | Potency, µM (titrated, usually from 57.9 µM), inactives show at the highest dose activity change, negative = inhibition, actives largely listed as inhibitors | 410,000 compounds, 1.2% hits | AID 1159524, 2015; calls by dose curve; tested in HEK293T cells; note: read-out not given here; potency is the fitted concentration of half-maximal effect; nearly all actives have a fitted effect of over 45% in size
# Lassa entry inh: qHTS for Inhibitors of binding or entry into cells for Lassa Virus. Lassa virus pseudotype entry inhibition, cell reporter. Potency, µM (top dose mostly 37.9 µM), for the others: at the top dose activity change, negative = inhibition, actives largely listed as inhibitors. 300,000 compounds, 1.2% hits; calls by dose curve; tested in HEK293 cells; note: potency is the fitted concentration of half-maximal effect; nearly all actives have a fitted effect of over 50% in size
# * = called active by the depositor; u = inconclusive; x = not tested or not shown; + = active, no number; [ ] = remark or other dose. % is set by controls: 0 for no effect and ±100 for the full control effect.
SMILES,MARV entry inh,HCV inhibitor,HCMV inh,FMDV antiviral,Lassa entry inh
Cc1c(Cl)cccc1NC(=O)N1CCCN(c2nc(-c3ccccc3)ns2)CC1,u,u,-70*,u,u
CCCCOc1ccc(C2=CSC3=NCCN23)cc1[N+](=O)[O-],22µM*,u,101,-18%,-27%
COC(=O)c1ccccc1CON1C(=O)C(C)(C)N(OCc2ccccc2C(=O)OC)C(=O)C1(C)C,-22%,14µM*,9,-25%,-19%
COc1ccc(S[C@]2(C(=O)N(C)C)CC(=O)N(c3ccc4ccccc4c3)[C@@H]2c2ccc(OC)cc2)cc1,x,x,19,x,x
Cc1c(C(=O)N2CCCCC2)c(S(=O)(=O)N2CCC(C)CC2)c(C)n1C,u,31%,+,4%,-13%[46.1 µM]
COc1ccc(S(=O)(=O)NCC2CCC(C(=O)NCCCN3CCCC3=O)CC2)cc1 (configuration not stated),x,7%,-6,-18%,x
C(=N\Nc1nc2ccccc2[nH]1)/c1ccc2ncccc2c1,u,u,-22,30%,u
Cc1cc(N=Nc2ccccc2C)ccc1N,-11%[46.1 µM],13µM*,27,31%,-14%
CCOc1ccc(CNC(=O)c2ccc3oc(=O)n(Cc4ccccc4)c3c2)cc1,x,x,-16,u,5µM*
CCOC(=O)Cn1c(=O)oc2cc(S(=O)(=O)Nc3cc(OCC)ccc3OCC)ccc21,u,18%,58,-14%,0%
COc1cccc(CC(=O)Nc2nc(-c3cccnc3)cs2)c1,3%,-8%,-62*,-19%,u
O=C(C1CCCN(c2ncnc3c2nc2n3CCCCC2)C1)N1CCN(c2ccc(Cl)cc2)CC1 (configuration not stated),u,u,-83*,u,u
O=C1Cc2cc(S(=O)(=O)Nc3ccc(N4CCOCC4)cc3)ccc2N1,u,-21%,0,7%,u
CCCCc1c(-c2ccccc2)ncn1CCc1ccccc1OC,x,x,-75*,25µM*,x
O=C1/C(=C/c2ccccc2Cl)SC(=S)N1CCC(=O)N1CCCCC1CCO (configuration not stated),x,18%,-81*,-12%,x
CN(C)c1ccc(C=Nc2ccc(N(C)C)cc2)cc1,u,-4%,-72*,27%,u
N#Cc1cccc(NC(=O)N2CCCC3(CCN(C(=O)c4ccco4)CC3)C2)c1,x,x,x,-9%,x
COc1cccc(-c2ncn(CCc3ccccc3OC)c2C(C)C)c1,x,x,-101*,32µM*,x
CC1(C)S[C@@H]2[C@H](N3C(=O)C(c4ccccc4)NC3(C)C)C(=O)N2[C@H]1C(=O)O (some centres not stated),x,x,x,27%,x
CC1CCCC(C)N1/N=C/c1ccc(Cl)cc1 (configuration not stated),-1%,11µM*,21,12%,10%
Cn1c(=O)c2c(nc(NC[C@@H](O)CO)n2CCc2ccccc2)n(C)c1=O,-7%,x,x,x,x
CCN(CC)CCNC(=O)c1ccc(-c2nc(CS(=O)(=O)c3ccc(C)cc3)c(C)o2)cc1,x,x,-27,-11%,4%[46.1 µM]
CN1CCN(c2nc(-c3ccccc3)c3cc(Cl)ccc3n2)CC1,-19%,-13%,10,-2%,7%
CCc1c(C)sc2c1CCN(Cc1ccc(C#N)cc1)C2c1ccccc1 (configuration not stated),x,x,-24,-13%,u
COc1ccc(C(=O)Nc2cc3c4c(c2)C(C)C(=O)N4CCC3)cc1OC (configuration not stated),9%,u,15,4%,-12%
CC(=O)Nc1sc(N/N=C\c2ccccc2Cl)nc1-c1cccs1,-16%,-18%,-83*,20%,0%
CCOC(=O)c1ccc2c(c1)N(Cc1ccccc1)C(=O)c1ccccc1S2,x,x,-18,3%,-21%[46.1 µM]
Cc1ccc(Nc2cc(C)nc(N3CCOCC3)n2)cc1,5.6µM*,u,276,11%,23%
Cc1cccc(OCC(=O)N2CCN(Cc3ccc([N+](=O)[O-])cc3)CC2)c1,-6%[46.1 µM],u,-32,u,7%[46.1 µM]
O=C(Cc1ccccc1F)Nc1ccc(S(=O)(=O)Nc2ncccn2)cc1,0%[46.1 µM],18%,-19,-3%,1%[46.1 µM]
